Data as given in PubChem BioAssay AID777 (Sanford-Burnham Center for Chemical Genomics, 2007).
In all, about 96,000 compounds went through this assay and about 19,000 (20%) were called active.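 Rule for the calls: active = blocking of liver enzyme CYP2C9 beyond about 50% at 5 µM (limit read from the data); inactive = the rest.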 The list is a sample of the results.

The compounds below were run against Cytochrome P450 2C9 (Homo sapiens) (UniProt P11712) (assay: blockers of cytochrome P450 2C9 activity – biochemical, luminescence, ADME assay, primary screen (AID 777)). Details: CYP2C9 Supersomes, luciferin-H conversion, at 5 µM, active compounds read high.
Chain of Cytochrome P450 2C9 (Homo sapiens) (P11712 whole entry, looked up): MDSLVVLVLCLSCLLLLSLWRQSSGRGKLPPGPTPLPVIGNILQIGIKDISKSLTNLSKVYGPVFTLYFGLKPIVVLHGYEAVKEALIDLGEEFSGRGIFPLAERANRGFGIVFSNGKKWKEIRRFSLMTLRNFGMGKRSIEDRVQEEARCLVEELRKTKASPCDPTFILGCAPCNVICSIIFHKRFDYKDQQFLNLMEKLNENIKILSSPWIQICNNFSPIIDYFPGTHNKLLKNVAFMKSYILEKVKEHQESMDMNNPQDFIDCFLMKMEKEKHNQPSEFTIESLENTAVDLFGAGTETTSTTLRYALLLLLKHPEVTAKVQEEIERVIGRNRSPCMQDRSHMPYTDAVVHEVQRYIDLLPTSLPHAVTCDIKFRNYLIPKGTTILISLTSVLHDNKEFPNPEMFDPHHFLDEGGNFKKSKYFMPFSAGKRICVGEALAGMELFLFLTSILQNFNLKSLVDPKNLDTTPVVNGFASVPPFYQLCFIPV
In the case of `COc1ccc(C(=O)CN2C(=O)NC(C)(c3ccc(C)cc3)C2=O)cc1OC` (stereo not drawn), the inhibition was 17.2% (inactive). For `Cc1cccc(N2C(=O)SC(N(CC(=O)O)c3cccc(C)c3)C2=O)c1` (stereo not drawn), the inhibition was 30.8% (inactive). With `O=C(NNC(=O)c1cccnc1)Nc1ccccc1` the inhibition was -10.1% (inactive). In the case of `CC(=O)Nc1ccc(S(=O)(=O)N2CCN(C3CCCCCCC3)CC2)cc1`, the inhibition was 40.3% (inactive). For `COCCN(CC(=O)Nc1ccccc1C)S(=O)(=O)c1ccc(S(=O)(=O)N2CCCC2)cc1`, the inhibition was 16.5% (inactive). In the case of `O=C(C(Cc1ccccc1)n1cccc1)N1CCN(C2CCCCC2)CC1` (stereo not drawn), the inhibition was 94% (active). For `O=S(=O)(NCCOc1cccc2cccnc12)c1ccc(F)cc1`, the inhibition was -234% (inactive). With `CCc1c(C)c2c(C)[nH]nc2oc1=O` the inhibition was -66% (inactive). `Cc1nc(NC(CC(C)C)C(=O)O)c2nc(C)oc2n1` (stereo not drawn) was tested, and the inhibition was 15.1% (inactive). In the case of `CCCNS(=O)(=O)c1ccc2c(c1)CCCN2C(C)=O`, the inhibition was 4.5% (inactive). `c1ccc(-c2cn3c(n2)CCc2ccc4cccnc4c2-3)cc1` was tested, and the inhibition was 20.7% (inactive). With `CN(C)c1nc(N)nc(CSc2ccccn2)n1` the inhibition was -8.3% (inactive). With `Cc1cccc(NC(=O)CSc2nnc(NC(=O)CN3CCOCC3)s2)c1` the inhibition was 10.9% (inactive). For `Cc1ccccc1C(=O)N1CCC(C(=O)Nc2ccc(S(=O)(=O)N(C)C(C)C)cc2)CC1`, the inhibition was 61.2% (active). With `O=C(CSc1n[nH]c(-c2cccnc2)n1)Nc1ccnc2ccccc12` the inhibition was 91.5% (active). `CN(C)S(=O)(=O)c1ccc(N2CCCC2)c(C(=O)NCc2ccccc2)c1` was tested, and the inhibition was 59.9% (active). For `COC(=O)C1=C(C)NC2=C(C(=O)c3ccccc32)C1c1ccc(-c2ccc(C(=O)O)cc2)o1` (stereo not drawn), the inhibition was 97.3% (active). In the case of `Cc1ccc(C)c(NC(=O)c2ccc(OC(=O)c3ccco3)cc2)c1`, the inhibition was -24% (inactive). With `Cc1cccc(-n2c(N)cc(=O)nc2SC(C)C(=O)NC2CCCCC2)c1` (stereo not drawn) the inhibition was 27.7% (inactive). In the case of `COC(=O)c1ccc(S(=O)(=O)N2CCC(c3nc4ccccc4o3)CC2)cc1`, the inhibition was 16.8% (inactive). `O=C(Oc1ccccc1)c1ccc2nccnc2c1` was tested, and the inhibition was 17% (inactive). With `Cc1ccc(Cc2nc(-c3cccc(C)c3)no2)cc1` the inhibition was -9.2% (inactive). For `Fc1ccc(Cn2nnnc2C(c2cccs2)N2CCCCCC2)cc1` (stereo not drawn), the inhibition was 83.4% (active). `Cc1ccc(N2C(=O)c3ccccc3C2(O)c2ncc[nH]2)cc1` (stereo not drawn) was tested, and the inhibition was -0.7% (inactive). In the case of `Cc1cccc(NC(=O)COc2ccccc2C)n1`, the inhibition was 19.4% (inactive). `Cc1ccc2nc(-c3ccc(SCC(=O)Nc4cc(C)on4)nc3)[nH]c2c1` was tested, and the inhibition was 2.6% (inactive). For `O=C(Nc1nnc(SCc2ccccc2)s1)c1ccco1`, the inhibition was 6.2% (inactive). `Cc1ccc(C(=O)c2c(NC(=O)c3ccncc3)sc3c2CCCC3)cc1` was tested, and the inhibition was 67.8% (active). `CCOC(=O)C(CCOc1cccc(CC)c1)C(=O)OCC` was tested, and the inhibition was 57% (active). `Cc1ccc(OCC(=O)Nn2cnc3ccccc32)cc1` was tested, and the inhibition was 6.6% (inactive). In the case of `CC(=O)N=c1ncn(CC(COC(C)=O)OC(C)=O)c2nc[nH]c12` (stereo not drawn), the inhibition was 10.5% (inactive). For `Cc1noc(COc2ccccc2OCC(O)CNC(C)(C)C)n1` (stereo not drawn), the inhibition was 26.1% (inactive). In the case of `CCCOc1ccccc1-c1nc(SCCC(=O)O)n[nH]1`, the inhibition was -1.3% (inactive). For `COc1ccccc1N1CC(O)=C(c2nc3ccccc3s2)C1=N`, the inhibition was 26.8% (inactive). With `CCOc1ccccc1NC(=O)c1cc(S(=O)(=O)N2CCC3(CC2)OCCO3)ccc1F` the inhibition was 6.8% (inactive). In the case of `Cc1cc(S(=O)(=O)NC2CCCCC2)ccc1OCC(=O)NCc1cccnc1`, the inhibition was 81.1% (active). In the case of `Cc1ccc2[nH]c3c(=O)n(Cc4ccccn4)cnc3c2c1`, the inhibition was 2.1% (inactive). In the case of `OCCNc1nc2ccccc2[nH]1`, the inhibition was 2.6% (inactive). In the case of `Cc1ccoc1C(=O)Nc1cccc(Oc2ccccc2)c1`, the inhibition was 34% (inactive). For `COc1ccc2c(c1OC)C(=O)OC2Nc1nc(-c2ccccc2)cs1` (stereo not drawn), the inhibition was 8.8% (inactive). With `CCOC(=O)c1c(NC(=O)CSc2nnc(Cc3csc(N)n3)n2C)sc(C)c1C` the inhibition was 30.2% (inactive). For `Cc1cc(C(F)(F)F)n2ncc(-c3ccccc3)c2n1`, the inhibition was 0.4% (inactive). In the case of `CCc1cccc2c(C=C(C#N)C#N)cn(CC(=O)N3CCCCC3)c12`, the inhibition was 0% (inactive). For `O=C(CC12CC3CC(CC(C3)C1)C2)Nc1ccc2c(c1)COC2=O`, the inhibition was -0.2% (inactive). For `O=C(c1ccccc1)c1cccn1CC(=O)N1CCN(c2ccc(F)cc2)CC1`, the inhibition was -62.9% (inactive). For `O=C1CCCC2=C1C(c1cccs1)n1nc(SCc3ccccc3)nc1N2` (stereo not drawn), the inhibition was -9.5% (inactive). `Cc1cc(NC(=O)COc2ccc(Cl)cc2Cl)n(CCC#N)n1` was tested, and the inhibition was 16.2% (inactive). With `COc1ccccc1OCc1nc2ccccc2s1` the inhibition was 51.7% (active). For `COc1ccc(-c2noc(-c3ccc(C)cc3)n2)cc1`, the inhibition was -13.8% (inactive). With `O=C(Nc1ccc2c(c1)nc1n2CCCCC1)c1cc(S(=O)(=O)N2CCOCC2)ccc1Cl` the inhibition was 43.5% (inactive). `Cc1cccc(N2CCN(C(c3ccccc3)c3nnnn3CC3CCCO3)CC2)c1C` (stereo not drawn) was tested, and the inhibition was 37.3% (inactive). With `CCOC(=O)CSc1nccc(N(C)C)c1C#N` the inhibition was -35% (inactive). In the case of `Cn1nnnc1SCC(=O)Nc1ccccc1C(=O)NC1CC1`, the inhibition was 10.7% (inactive). For `CCOCCCNC(=O)c1c[nH]c2cc(C)ccc2c1=O`, the inhibition was -8.1% (inactive). For `COC(=O)c1ccccc1Sc1c(/C=N/OCc2ccc(Cl)cc2)c(C(F)(F)F)nn1C`, the inhibition was 89.6% (active). For `O=C(Nc1cccc2cccnc12)c1cccc(N2C(=O)CCC2=O)c1`, the inhibition was -71.6% (inactive). For `N#Cc1ccc(CSc2nnc(-c3ccccn3)n2-c2ccc(Cl)cc2)cc1`, the inhibition was 7.5% (inactive). `COc1cc(OC)cc(C(=O)Nc2ncc3c(n2)CC(C)(C)CC3=O)c1` was tested, and the inhibition was -12.1% (inactive). In the case of `Cc1ccc(/C=N/NC(=O)C(NC(=O)c2ccccc2)c2n[nH]c(=O)c3ccccc23)cc1` (stereo not drawn), the inhibition was 56.5% (active). For `Cc1cc2c(cc1C)N(C(=O)CN1C(=O)c3ccccc3C1=O)C(C)(C)c1ssc(=S)c1-2`, the inhibition was 78.2% (active). With `O=C(O)CC(Cn1cnnn1)c1ccccc1` (stereo not drawn) the inhibition was -8.1% (inactive). `CCc1ccccc1NC(=O)CN(C)S(=O)(=O)c1ccc2c(c1)c(=O)n(C)c(=O)n2C` was tested, and the inhibition was -17.2% (inactive). `CCOC(=O)c1nn(-c2cccc(C)c2)cc1C(=O)c1ccccc1` was tested, and the inhibition was 33.5% (inactive). `COc1ccc(N2CC(C)Cn3c2nc2c3c(=O)n(Cc3ccccc3F)c(=O)n2C)c(OC)c1` (stereo not drawn) was tested, and the inhibition was -4.7% (inactive). With `Cc1ccc(C(C(=O)NC2CCCC2)N(Cc2ccco2)C(=O)CCC(=O)Nc2ccccn2)cc1` (stereo not drawn) the inhibition was 28.7% (inactive). With `Cc1cc(=O)oc2cc(OC(C)C(=O)Nc3ccc(N4CCOCC4)cc3)ccc12` (stereo not drawn) the inhibition was -6.3% (inactive). In the case of `CCOC(=O)C1CCN(C(=O)Nc2ccc(Cl)cc2)CC1`, the inhibition was 53.3% (active). For `COc1ncnc2c1N=C1CC(C)(C)CC(N)=C1S2`, the inhibition was 1.2% (inactive). For `O=C(CSc1nc(-c2ccco2)cc(C(F)(F)F)n1)NCc1cccs1`, the inhibition was 7.6% (inactive). For `COCC(=O)Nc1ccc(Br)cc1`, the inhibition was -12.9% (inactive). With `Cn1c(=O)cc(OCCCC(=O)N2CCN(c3ccccn3)CC2)c2ccccc21` the inhibition was 30.3% (inactive). With `CC1=NN(Cc2ccccc2)C(=O)/C1=C/c1ccc(N(C)C)cc1` the inhibition was 14.4% (inactive). In the case of `COc1ccc(Cc2nnc(SCC(=O)c3cccc([N+](=O)[O-])c3)n2C)cc1`, the inhibition was 38.7% (inactive). In the case of `CCCNC(=O)Nc1ccccc1C(=O)Nc1ccc(OC)cc1`, the inhibition was 44.3% (inactive). In the case of `CCCCCN(C(=O)NC(=O)Nc1ccccc1C)S(C)(=O)=O`, the inhibition was 32.9% (inactive). `CCSc1ncnc2c(C#N)c3n(c12)CCCCC3` was tested, and the inhibition was 17.9% (inactive). With `CCOc1cc(C(=O)N2CCc3cc(OC)c(OC)cc3C2)ccc1OC(F)F` the inhibition was 30.7% (inactive). For `CCOc1ccc2nc(SC(CC)C(=O)Nc3cc(C)on3)sc2c1` (stereo not drawn), the inhibition was -4.1% (inactive). In the case of `CCOC(=O)C1CCCN(C(=O)c2sc3nc(C)nc(N4CCOCC4)c3c2C)C1` (stereo not drawn), the inhibition was 23.1% (inactive). With `O=C(c1cc(-c2ccccc2O)on1)N1CCCC1` the inhibition was -51.3% (inactive). In the case of `Cc1cc(=O)[nH]c(SCC(N)=O)c1C#N`, the inhibition was 1.6% (inactive). For `CCOC(=O)c1ccc(NC(=O)CS(=O)(=O)c2cn(CC)c3ccccc23)cc1`, the inhibition was 20.9% (inactive). For `O=C1CC(C(F)(F)C(F)(F)C(F)(F)C(F)(F)F)=Nc2ccccc2N1`, the inhibition was 9% (inactive). With `O=C(NCc1cccnc1)c1ccc(CS(=O)(=O)c2ccc(Br)cc2)o1` the inhibition was 95.6% (active). For `COc1ccccc1NC(=O)CSc1nnc(Cn2nnc(-c3ccccc3)n2)n1-c1ccccc1`, the inhibition was 40.2% (inactive). In the case of `CCOC(=O)c1sc(N(Cc2ccccc2)C(=O)CN2C(=O)CN(C)C2=O)nc1C`, the inhibition was 57.9% (active). `CC(=O)c1sc(NC(=O)c2ccc(C)cc2)nc1C` was tested, and the inhibition was 6.9% (inactive). For `COc1ccc(N2C(=O)CC(N3CCC(C(N)=O)CC3)C2=O)cc1` (stereo not drawn), the inhibition was -20.9% (inactive). `Cc1c(Nc2cc(N3CCCC(C)C3)c3nonc3c2[N+](=O)[O-])c(=O)n(-c2ccccc2)n1C` (stereo not drawn) was tested, and the inhibition was 41.4% (inactive). For `CN1C(=O)c2ccc(NC(=O)C3CCCCC3)cc2C1=O`, the inhibition was 3.3% (inactive). For `CCOc1ccc(OCC)c(-c2c(=O)n(OCc3ccc(Cl)cc3)c3ccccc3[n+]2[O-])c1`, the inhibition was 49.9% (inactive). In the case of `Cc1ccc(S(=O)(=O)N2CCC(C(=O)OCC(=O)N3CC(=O)Nc4ccccc43)CC2)cc1`, the inhibition was 54.7% (active). `Cc1ccnc(N2CCCC(C(=O)Nc3cc(F)ccc3C)C2)n1` (stereo not drawn) was tested, and the inhibition was 90.4% (active). For `Cc1ccc(C(=O)NCCNS(=O)(=O)c2ccccc2)cc1`, the inhibition was 60% (active). `O=C(CN1CCN(S(=O)(=O)/C=C/c2ccccc2)CC1)NC(=O)NCc1ccco1` was tested, and the inhibition was 40.2% (inactive). In the case of `COC(=O)c1nc(NC(=O)c2ccc(Cl)cc2)n[nH]1`, the inhibition was 7.9% (inactive). With `O=C(O)CSc1nccn1-c1cccc(Cl)c1` the inhibition was 57.5% (active). With `S=c1[nH]nc(-c2ccc(Cl)cc2)n1CC1CCCO1` (stereo not drawn) the inhibition was 15.7% (inactive).
